# From PubChem BioAssay
# Shown are actives, neighbours in structure and some others; about 4.6% of the full set was active somewhere.
# Vaccinia mCherry = qHTS for Stage-Specific Inhibitors of Vaccinia Orthopoxvirus: mCherry Reporter Primary qHTS | Vaccinia virus mCherry reporter infection, fluorescence | Potency, µM (titrated, usually from 36.5 µM), inactives show top-dose activity change, negative = inhibition, usual class: inhibitors | 310,000 tested, 0.63% active | AID 720579, 2013; calls by dose curve; tested in A549 cells; note: nearly all actives have a fitted effect of over 35% in size
# Vaccinia Venus = qHTS for Stage-Specific Inhibitors of Vaccinia Orthopoxvirus: Venus Reporter Primary qHTS. Vaccinia virus Venus reporter expression, fluorescence. Potency, µM (series often up to 36.5 µM), for the others: at the highest dose activity change, negative = inhibition, usual class: inhibitors. 330,000 tested, 0.46% active. AID 720580, 2013; calls by dose curve; tested in A549 cells; note: nearly all actives have a fitted effect of over 30% in size
# HCV inh = qHTS Assay for Inhibitors of Hepatitis C Virus (HCV) | Potency, µM (highest dose often 41.8 µM), without a hit: at the highest dose activity change, negative = inhibition, actives largely listed as inhibitors | AID 651820, 2012 | Huh7.5.1 HCVcc-Cre infection, luciferase reporter, 44 h | 340,000 tested, 3.4% active; active = well fitted inhibition curve with a large enough effect; inconclusive = small, poorly fitted or top-dose-only effect, or another doubt; inactive = no such curve, though single readings can be large or run the other way
#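 Reporter virus HCVcc-Cre (~0.5 moi) infects cells exposed to compound; seeding density 1,000 cells/well with 4 h settling beforehand. Luminescence, 15 sec read, taken 44 h post-infection following a 15 min RT substrate incubation.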
# LASV entry inh = qHTS for Inhibitors of binding or entry into cells for Lassa Virus. Lassa virus pseudotype entry inhibition, cell reporter. Potency, µM (doses to about 37.9 µM), without a hit: top-dose activity change, negative = inhibition, most hits filed as inhibitors. 300,000 tested, 1.2% active; calls by dose curve; tested in HEK293 cells; note: nearly all actives have a fitted effect of over 50% in size
# Marburg entry inh = qHTS for inhibitors of binding or entry into cells for Marburg Virus; AID 540276, 2011; Potency, µM (doses to about 37.8 µM), inactives show top-dose activity change, negative = inhibition, actives largely listed as inhibitors; 300,000 tested, 1.8% active; Marburg virus pseudotyped entry inhibition, cell reporter; calls by dose curve; tested in HEK293 cells
# Active calls of the source: *; i = inactive; ? = inconclusive; nt = not tested or not shown; ! = a repeat was not active; [ ] = dose if it differs, or a comment. % is set by controls: 0 for no effect and ±100 for the full control effect; potency is the fitted concentration of half-maximal effect.
SMILES,Vaccinia mCherry,Vaccinia Venus,HCV inh,LASV entry inh,Marburg entry inh
Cc1[nH]nc(-c2ccc(O)c(C)c2O)c1-c1cnn(-c2ccccc2)c1,nt,nt,3.98µM*,-13.3%,?
C=C1C(=O)O[C@H]2C[C@@H](C)[C@@H]3C=CC(=O)[C@@]3(C)C[C@H]12,?,?,-51.4%,nt,nt
C[C@H](CO)N1C[C@H](C)[C@@H](CN(C)S(=O)(=O)c2ccc(F)cc2)Oc2ccc(NS(=O)(=O)c3ccc(F)cc3)cc2C1=O,i,-4.0%,-5.4%,nt,nt
c1ccc2cnccc2c1,-10.0%,-5.0%,nt,nt,nt
CCn1nc(C)cc1C(=O)NCC1CCC2(CCN(Cc3ccccc3F)CC2)O1 (stereo not drawn),-13.8%,-13.6%,nt,nt,nt
C=C1C(=O)O[C@@H]2C[C@@H](C)[C@@H]3C=CC(=O)[C@@]3(C)[C@@H](OC(=O)CC(=O)O[C@H]3[C@@H]4C(=C)C(=O)O[C@@H]4C[C@@H](C)[C@@H]4C=CC(=O)[C@]43C)[C@H]12,?,2.51µM*,1.12µM*,nt,nt
COc1ccc(-c2cc(C(=O)NCC3CCCO3)c3ccccc3n2)c(OC)c1 (stereo not drawn),-8.6%,-3.7%,-29.8%,-20.2%[46.1 µM],-17.8%[46.1 µM]
CCC(=O)c1ccc2c(c1)OCCO2,nt,nt,10.6%,nt,nt
Cc1sc2ncnc(Sc3nnnn3-c3ccccc3)c2c1C,11.2µM*!,?,?,?,?
O=C1[C@@H](Oc2ccccc2)[C@@H](c2ccccc2)N1c1ccccc1,-1.3%,-13.4%,-1.7%,nt,nt
COc1cc(Cl)c(C)cc1NC(=O)CN(C)Cc1cccc(OC)c1OC,nt,nt,10µM*,nt,nt
COc1cc(C(C)=O)ccc1OCC(=O)Nc1ccc(C)c(S(=O)(=O)N2CCCCCC2)c1,nt,nt,3.98µM*,nt,nt
CCC1(C2CCN(C(=O)c3ccccc3Cl)CC2)NC(=O)N(CCc2scnc2C)C1=O (stereo not drawn),i,-13.6%,nt,nt,nt
c1ccc2oc(-c3csc(N4CCOCC4)n3)cc2c1,-10.5%,-19.3%,?,?,7.94µM*
CC(C)c1ccc(NC(=O)c2csnn2)cc1,nt,nt,14.1µM*,9.2µM*,?
Cc1cc(NC(=O)C(C)SCC(=O)N(Cc2ccccc2)c2ccccc2)no1 (stereo not drawn),-17.2%,10.9%,14.6%,?,3.55µM*
COc1cc(/C=C(/C#N)c2ccc(F)cc2)ccc1Oc1ccc([N+](=O)[O-])cn1,-27.1%,-21.1%,2.51µM*,?,?
CCN(CC)CCCOC(=O)C(OC)(c1ccccc1)c1ccccc1,?,-19.4%,8.4%,-14.3%,?
CC1=CC(C)(C)Nc2ccc(OC(=O)CN3C(=O)c4ccccc4C3=O)cc21,-11.7%,65.4%,25.1µM*,?,?
Nc1ccc2cc3[nH]c4cc(N)ccc4c3nc2c1,?,-24.6%,1.58µM*,?,?
CC1CCc2onc(C(=O)N3CCN(c4ccc(F)cc4)CC3)c2C1 (stereo not drawn),-12.0%,-27.3%,nt,12.0%[46.1 µM],nt
Cc1cccc(NC(=O)CCc2c(C)nc3nc(CNC(=O)c4cccc(F)c4)nn3c2C)c1,10.3%,4.1%,nt,-6.1%[46.1 µM],11.6%[46.1 µM]
COc1ccc(OC)c(-c2nc(C(=O)NCC3CCCO3)cc3c2[nH]c2ccccc23)c1 (stereo not drawn),-17.9%,-16.5%,10µM*,nt,nt
CCC1CCc2c(sc(NC(=O)c3ccoc3C)c2C(N)=O)C1 (stereo not drawn),?,?,5.01µM*,29.5%,-17.6%[46.1 µM]
CC(Cc1ccc(O)c(O)c1)C(C)Cc1ccc(O)c(O)c1 (stereo not drawn),-11.6%,-21.8%,10µM*,?,?
SMILES,Vaccinia mCherry,Vaccinia Venus,HCV inh,LASV entry inh,Marburg entry inh
Cc1ccc(NC(=O)COC(=O)c2csc3c2CCC(C)C3)cc1S(=O)(=O)N1CCCCC1 (stereo not drawn),-15.8%,-27.0%,?,?,?
COc1ccc(CCNC(=O)COc2ccc(N(C)S(=O)(=O)c3ccc(Cl)cc3)cc2)cc1,?,?,7.08µM*,?,?
Cc1ccc(NC(=O)c2cc(S(=O)(=O)N3CCCCC3)cs2)cc1,-28.4%,?,?,20.6µM*,-28.7%
O[C@@H]1CN(Cc2ccc(-n3cccn3)cc2)CC[C@H]1N1CCN(c2ccccc2F)CC1,nt,nt,8.91µM*,nt,nt
Cc1cc(C)c(/C=C2/C(=O)Nc3ccccc32)[nH]1,nt,nt,nt,nt,9.0%
COc1ccc(C(=O)CSc2nnc(Cn3cnc4ccccc43)o2)cc1,nt,nt,2.24µM*,-34.4%,-21.4%
CCNc1nc(Oc2ccc(C(=O)OC)cc2)nc(N(C)C)n1,nt,-4.4%,9.3%,-0.8%,4.0%
COc1cccc(OC)c1OCCNCC1COc2ccccc2O1 (stereo not drawn),-6.8%,-9.6%,?,-5.9%,12.6µM*!
